This is a sample that favours compounds with a hit; in the whole collection about 19% have one here.
IL-1B inflam inh: blocks inflammasome-driven IL-1 beta release; activity change, % at 57.5 µM; actives 4.7% (n = 360,000); THP-1 LPS/ATP IL-1B secretion, AlphaLISA, 16 h; stronger effect = lower value; in the data active = activity change below about -50%; inconclusive = mostly about -30% to -49%
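THP-1 cells pretreated 1 hr with compounds (up to 57.5 uM final), then stimulated with LPS (250 ng/mL final) plus ATP (1.25 mM final); secreted IL-1B measured by AlphaLISA after 16 hr, decreased signal indicating inhibition.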
DT40 TDP1 CPT: growth inhibition of DT40 Tdp1-/-;hTDP1 cells with camptothecin (screen for TDP1 inhibitors); chicken DT40 Tdp1-/-;hTDP1 cells + 20 nM CPT, ATP luminescence, 48 h; Potency, µM (series often up to 46.2 µM), for the others: at the highest dose activity change, negative = growth inhibition, hits mostly inhibitors; actives 12% (n = 420,000); also: potency is read from the fitted curve at half-maximal effect; nearly all actives have a fitted effect of over 55% in size
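Chicken DT40 Tdp1-/- cells complemented with human TDP1, 400 cells/well, exposed to compounds plus 20 nM camptothecin for at least 48 h at 37 C; viability read as ATP content by CellTiter-Glo luminescence.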
HT1080NT lethal: kills 2HG-producing HT-1080-NT fibrosarcoma cells; HT-1080-NT fibrosarcoma viability, CellTiter-Glo ATP luminescence, 48 h; Potency, µM (titrated, usually from 46.1 µM), for the others: at the highest dose activity, negative = less viability, actives largely listed as cytotoxic; actives 1.6% (n = 360,000);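 also: NT is the 2HG producing partner of a matched IDH1 knockdown line; potency is read from the fitted curve at half-maximal effect; 0% = DMSO-treated cells and -100% = media-only wells without cells; nearly all actives have a fitted effect of over 55% in size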
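Luminescent CellTiter-Glo readout after 48 hours of compound exposure at 37 degrees C defined viability of HT-1080-NT cells. Activity was normalized to DMSO wells and cell-free media wells; concentration-response curves were fitted and assigned curve classes.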
DT40 TDP1 no CPT: qHTS for Inhibitors of human tyrosyl-DNA phosphodiesterase 1 (TDP1): qHTS in cells in absence of CPT; DT40 Tdp1-/- hTDP1 cells, no CPT, ATP luminescence, 48 h; Potency, µM (top dose mostly 46.2 µM), for the others: at the top dose activity change, negative = growth inhibition, actives largely listed as inhibitors; actives 15% (n = 420,000); AID 686978, 2013; also: potency is read from the fitted curve at half-maximal effect; nearly all actives have a fitted effect of over 55% in size
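Cells were dispensed at 400 per well, compounds added by pin tool, plates incubated ≥48 hr at 37 °C, then CellTiter-Glo added for 30 min at room temperature before luminescence reading. Line: DT40 Tdp1-/- complemented with hTDP1; camptothecin omitted.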
HT1080 IDH1KD tx: HT-1080 IDH1 knockdown cell toxicity (counter line); HT-1080 IDH1 knockdown viability, ATP luminescence, 48 h; Potency, µM (titrated, usually from 46.1 µM), inactives show at the top dose activity, negative = toxicity, actives largely listed as cytotoxic; actives 2% (n = 360,000); AID 686971;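 also: potency is read from the fitted curve at half-maximal effect; 0% = DMSO wells and -100% = cell-free medium wells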
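Using the IDH1-knockdown HT-1080 line run in the same batch and compound series as the NT line, viability after 48 h at 37 °C was determined by CellTiter-Glo luminescence and expressed as % activity.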
ELG1 DNA repair: inhibitors of ELG1-dependent DNA repair in HEK293T cells; HEK293T ELG1-luciferase reporter, luminescence, 16 h; DNA damage induced by 5-fluorouridine; Potency, µM (highest dose often 46.1 µM), inactives show at the top dose activity change, negative = inhibition, usual class: inhibitors; actives 2.3% (n = 330,000); AID 504467; also: potency is read from the fitted curve at half-maximal effect; nearly all actives have a fitted effect of over 55% in size
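DMSO vehicle served as the neutral condition. Each well held 2,000 cells given 5-fluorouridine plus compound; after 16 hr at 37 °C/5% CO2, ONE-Glo was added and luciferase measured 30 min later.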
* = called active by the depositor; ? = inconclusive; . = not tested or not shown; [ ] = remark or other dose. Unless noted, calls follow the shape of the dose curve; as a rule, active = well fitted curve in the direction sought with a large enough effect; inconclusive = small, poorly fitted or top-dose-only effect, or another doubt; inactive = no such curve, though single readings can be large; an effect the other way counts as inactive or inconclusive. Unless noted, % is scaled to controls: 0 for no effect and ±100 for the full control effect.

SMILES | IL-1B inflam inh | DT40 TDP1 CPT | HT1080NT lethal | DT40 TDP1 no CPT | HT1080 IDH1KD tx | ELG1 DNA repair
Cc1cccc(N2C(=O)CC(Sc3nc(C)cc(C)n3)C2=O)c1 (stereo not given) | 26 | ? | 14% | ? | 3% | -6%
S=C(NCc1ccccc1)NNc1ccccc1 | 5 | 4.6µM* | ? | 5.8µM* | ? | -14%
Cc1ccc([N+](=O)[O-])cc1NC(=O)c1ccccc1 | 2 | 1% | 4% | -16% | 0% | 7%
CCC(=O)N(C1=C(NC)C(=O)c2ccccc2C1=O)C(C)C | 133 | 2.1µM* | 4.6µM* | 1.6µM* | 9.2µM* | ?
CCOc1ccc(C(=O)Nc2ccc3oc(-c4ccc(Br)cc4)nc3c2)cc1 | . | ? | . | 10% | . | .
COc1ccc(-c2cccc(-c3cc(=O)oc4ccc(C(C)(C)C)cc34)c2)cc1 | 15 | ? | 0% | ? | 2% | 6%
Cc1cccc(-n2c(C)cc(C(=S)N3CCOCC3)c2C)c1C | -21 | 15µM* | 8% | 18µM* | 5% | -24%
CCOc1ccccc1-c1nc(Cn2c(=O)cc(C)c3c(C)nn(-c4ccccc4)c32)c(C)o1 | . | 1% | . | 5% | . | .
COc1ccccc1C(=O)NC(=O)COC(=O)CNC(=O)c1ccccc1F | -10 | -2% | 1% | 3% | 9% | 2%
O=C(/C=C/C=C/c1ccccc1)CC1(O)C(=O)N(CCc2ccccc2)c2ccccc21 (stereo not given) | -100* | 21µM* | -1% | 18µM* | -14% | -13%
O=C(OCCN1C(=O)c2cccc3c(N4CCOCC4)ccc(c23)C1=O)c1cccc(Cl)c1 | -4 | 18µM* | 15µM* | 8.2µM* | 9.2µM* | ?
Cc1onc(-c2ccccc2)c1C(=O)OCC(=O)NC(C)c1ccc(Cl)cc1 (stereo not given) | -25 | ? | -14% | -24% | -26% | ?
Cc1ccc(OCC(=O)c2cc(C)n(-c3cc(C)on3)c2C)c([N+](=O)[O-])n1 | 6 | 10µM* | -6% | ? | -4% | 10%
CC(C)C[C@H]1CN(CCCC[C@H]2CNC(=O)C(=O)N2CC2CCCCC2)C(=O)C(=O)N1Cc1ccccc1 | -72* | ? | 6% | ? | 10% | .
O=C(c1ccco1)N1N=C(c2ccc(Br)cc2)CC1c1ccco1 (stereo not given) | -67* | 8.2µM* | 5%[9.24 µM] | 5.2µM* | 10% | 11µM*
Cc1cccc(CNC(=O)c2cnn(-c3nccc(-c4ccccc4F)n3)c2C)n1 | . | 8%[9.04 µM] | . | -1% | . | .
CCOC(=O)C1CCN(CC(=O)Nc2c(C(=O)OC)[nH]c3cccc(C)c23)CC1 | 11 | -12% | 0% | -29% | -10% | -12%
Cc1ccc(C)c(NC(=O)c2cc(S(=O)(=O)N3CCCCCC3)ccc2F)c1 | . | 16µM* | . | ? | . | .
CCc1ccc(CN2CCc3nc(Nc4ccc5c(c4)OCCO5)ncc3C2)cc1 | . | ? | . | 23µM* | . | .
CN1CCN(CCc2nc3cc(NC(=O)COc4ccccc4)ccc3n2C)CC1 | 3 | 6% | 16% | -19% | 20% | -7%
Cc1ccc(/C=N/NC(=O)c2cccc3ccccc23)o1 | -3 | 13µM* | ? | 8.2µM* | ? | -18%
Cc1cc(C)cc(-n2c(C)cc(C(=S)N3CCOCC3)c2C)c1 | -54* | ? | 7% | 12µM* | 8% | -14%

Assay outcomes as filed in PubChem BioAssay.
